This is an account of results in PubChem BioAssay (NCI).

This is part of a sample that, as a whole, favours compounds with a hit. Of some 79,000 tested, about 15% had one in any assay. Active and inactive are the calls of the source. Cut-off read from the data, not from the text of the source: active = growth inhibition above about 70%; inactive = the rest.

A short description of the first experiment: NCI Yeast Anticancer Drug Screen. Data for the bub3 strain (AID 167). The conditions noted are these: S. cerevisiae bub3 mutant strain, at 50.0 µM (retest, dose inferred, filed as 5.0), hits give high values. The gist of the method: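 Screening used yeast with an engineered genetic alteration affecting cell cycle control. Compound-exposed cultures were compared with vehicle cultures, and reduced growth was taken as inhibition.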
In the case of `CCC(c1ccccc1)N1C(=O)c2ccccc2S1(=O)=O` (stereo not given), the growth inhibition was 50% (inactive).
The same measure, in the same setting: next, `Cc1ccc2cc3ccccc3c(-c3ccccc3)c2c1`: -12% (inactive).
Regarding `CC(=O)Oc1ccc(C)cc1C(C)(C)C`, the growth inhibition is -7% (inactive).
Regarding `CCCCCCCCCCC[N+](C)(C)CCCCCC[N+](C)(C)CCCCCCCCCCC`, the growth inhibition was 100% (active).
Still for that read-out and setting: next, `CCN(CC)CCCNc1nc(NCCCN(CC)CC)c2nc(-c3ccccc3)c(-c3ccccc3)nc2n1`: 92% (active); `O=[N+]([O-])c1cnc(Sc2cncc[n+]2[O-])s1`: 99% (active).
On to `O=c1[nH]c(=O)c2cc([N+](=O)[O-])cc([N+](=O)[O-])c2[nH]1`, for which the growth inhibition was 70% (active).
In the case of `O=C(NC(=O)C(F)(F)F)Nc1ccc(Cl)cc1`, the growth inhibition is -2% (inactive).
Same read-out and setting: to `O=[N+]([O-])c1ccc(S)c(Cl)c1` belongs 95% (active).
Regarding `CS(=O)(=O)n1c(C(O)c2ccccc2)nc2ccccc21` (stereo not given), the growth inhibition was 38% (inactive).
`O=C(NCc1ccccc1)C1C(=O)N(Cc2ccccc2)C(=O)/C1=N/O` (stereo not given): the growth inhibition is -1% (inactive).
Regarding `C[n+]1c(/C=C/c2ccccc2Cl)sc2ccccc21`, the growth inhibition is 98% (active).
Take `CC(=O)c1ccc(Cl)c(N=Cc2cc(Br)ccc2O)c1`: the growth inhibition was 98% (active).
Regarding `O=C(c1ccc(Cl)cc1)c1ccc([N+](=O)[O-])cc1`, the growth inhibition was 31% (inactive).
`Nc1ccc2c(c1)[nH]c(=O)c1cc(Cl)c(Cl)cc12`: the growth inhibition is 84% (active).
For `COc1ccc(C2CC(c3c(O)ccc4ccccc34)=NN2)cc1OC` (stereo not given), the growth inhibition is 96% (active).
For the molecule `CC[N+]1(C)CCC(O)(c2ccc(Cl)c(Cl)c2)C(C(=O)c2ccc(Cl)c(Cl)c2)C1` (stereo not given), the growth inhibition is 100% (active).
Same read-out and setting: next, `Nc1nc(Cl)cc(NCC2(CO)CC(CCCc3ccccc3)C2)n1` (stereo not given): 17% (inactive); `Nc1nc(-c2cc3cc(Cl)ccc3o2)cs1`: 71% (active).
For `O=C(N(c1ccc(Cl)cc1)c1ccc(Cl)cc1)C(Cl)(Cl)Cl`, the growth inhibition is 74% (active).
As to `NC(CSSCC(N)C(=O)Nc1ccc2ccccc2c1)C(=O)Nc1ccc2ccccc2c1` (stereo not given), the growth inhibition is 99% (active).
On to `O=C/C=C/c1cc([N+](=O)[O-])ccc1Cl`, for which the growth inhibition was 65% (inactive).
On the same count and under the same terms, to `COc1cc(C(c2cc3c(cc2OC(C)=O)OCO3)C(C(C)=O)C(C)=O)cc(OC)c1OC(C)=O` (stereo not given) belongs 13% (inactive); to `CCCCc1ccc(Nc2nc(N)c3[nH]cnc3n2)cc1`, 31% (inactive); to `O=C(O)/C=C/C(=O)Nc1cccc2ccccc12`, 100% (active).
On to `Cc1cc(O)c(C(=O)/C=C/c2ccnc3ccccc23)c(=O)o1`, for which the growth inhibition is 8% (inactive).
For the molecule `ONC1=Nc2ccccc2OCc2cc(Br)c(Br)cc2COc2ccccc2N=C1NO`, the growth inhibition is 91% (active).
For `NNC(=O)c1ccc(N)cc1O`, the growth inhibition is -1% (inactive).
Regarding `O=C(N/C(=C\c1ccc2c(c1)OCO2)c1nc2ccccc2s1)c1ccccc1`, the growth inhibition is 98% (active).
Still for that read-out and setting: next, `CC1=NN(C(=O)c2ccncc2)C(=O)C1N=Nc1ccc(C)c([N+](=O)[O-])c1` (stereo not given): 18% (inactive); `COc1ccc2nc3cc(Cl)ccc3c(Nc3nccs3)c2c1`: 96% (active).
`S=C(S)NCCN1CCNCC1`: the growth inhibition is -11% (inactive).
As for `ClCc1nc2ccccc2c2ccccc12`, the growth inhibition was 67% (inactive).
As for `ClC1=C(Cl)C(Cl)(C(Cl)(Cl)Cl)C(Cl)=C1Cl`, the growth inhibition was 98% (active).
Still for that read-out and setting: to `FC(F)(F)COP1(OCC(F)(F)F)=NP(OCC(F)(F)F)(OCC(F)(F)F)=NP(c2ccccc2)(c2ccccc2)=N1` belongs -8% (inactive).
On the same count and under the same terms, to `CC(C)c1c(P(=O)(c2ccccc2)c2ccccc2)n(C)c2ccccc12` belongs 99% (active); to `CN(CCC1CCCCC1)CCC1CCCCC1`, 97% (active).
Take `Cc1nc(Cl)nc(N)c1[N+](=O)[O-]`: the growth inhibition is 31% (inactive).
For the molecule `Nc1ccc2[nH]c3ccccc3c2c1`, the growth inhibition is 18% (inactive).
Still for that read-out and setting: to `COc1ccc(NC(=O)CSC(N)=O)cc1` belongs 25% (inactive).

Still in this experiment, the particulars now being: S. cerevisiae bub3 mutant strain, at 50.0 µM, hits give high values.
Consider `CCC(c1ccccc1)N1C(=O)c2ccccc2S1(=O)=O` (stereo not given), for which the growth inhibition is 92.2% (active).
The same measure, in the same setting: to `Cc1ccc2cc3ccccc3c(-c3ccccc3)c2c1` belongs -1.15% (inactive); to `CC(=O)Oc1ccc(C)cc1C(C)(C)C`, 59.3% (inactive).
Same read-out and setting: next, `CCCCCCCCCCC[N+](C)(C)CCCCCC[N+](C)(C)CCCCCCCCCCC`: 88.4% (active); `CCN(CC)CCCNc1nc(NCCCN(CC)CC)c2nc(-c3ccccc3)c(-c3ccccc3)nc2n1`: 56.1% (inactive).
For `O=[N+]([O-])c1cnc(Sc2cncc[n+]2[O-])s1`, the growth inhibition was 99.5% (active).
Consider `O=c1[nH]c(=O)c2cc([N+](=O)[O-])cc([N+](=O)[O-])c2[nH]1`, for which the growth inhibition is 78.3% (active).
On to `O=C(NC(=O)C(F)(F)F)Nc1ccc(Cl)cc1`, for which the growth inhibition is 18.9% (inactive).
As for `O=[N+]([O-])c1ccc(S)c(Cl)c1`, the growth inhibition was 87.2% (active).
As to `CS(=O)(=O)n1c(C(O)c2ccccc2)nc2ccccc21` (stereo not given), the growth inhibition was 5.6% (inactive).
Turning to `O=C(NCc1ccccc1)C1C(=O)N(Cc2ccccc2)C(=O)/C1=N/O` (stereo not given), the growth inhibition was 31.6% (inactive).
For the molecule `C[n+]1c(/C=C/c2ccccc2Cl)sc2ccccc21`, the growth inhibition was 89.5% (active).
On to `CC(=O)c1ccc(Cl)c(N=Cc2cc(Br)ccc2O)c1`, for which the growth inhibition is 78.2% (active).
The same measure, in the same setting: to `O=C(c1ccc(Cl)cc1)c1ccc([N+](=O)[O-])cc1` belongs 74.5% (active); to `Nc1ccc2c(c1)[nH]c(=O)c1cc(Cl)c(Cl)cc12`, 9.65% (inactive); to `COc1ccc(C2CC(c3c(O)ccc4ccccc34)=NN2)cc1OC` (stereo not given), 90.5% (active).
As for `CC[N+]1(C)CCC(O)(c2ccc(Cl)c(Cl)c2)C(C(=O)c2ccc(Cl)c(Cl)c2)C1` (stereo not given), the growth inhibition is 98.8% (active).
For the molecule `Nc1nc(Cl)cc(NCC2(CO)CC(CCCc3ccccc3)C2)n1` (stereo not given), the growth inhibition was -8.75% (inactive).
On to `Nc1nc(-c2cc3cc(Cl)ccc3o2)cs1`, for which the growth inhibition is 43.7% (inactive).
The same measure, in the same setting: to `O=C(N(c1ccc(Cl)cc1)c1ccc(Cl)cc1)C(Cl)(Cl)Cl` belongs -1.25% (inactive).
Regarding `NC(CSSCC(N)C(=O)Nc1ccc2ccccc2c1)C(=O)Nc1ccc2ccccc2c1` (stereo not given), the growth inhibition was 89.5% (active).
Still for that read-out and setting: next, `O=C/C=C/c1cc([N+](=O)[O-])ccc1Cl`: 79.2% (active); `COc1cc(C(c2cc3c(cc2OC(C)=O)OCO3)C(C(C)=O)C(C)=O)cc(OC)c1OC(C)=O` (stereo not given): 8.75% (inactive).
Take `CCCCc1ccc(Nc2nc(N)c3[nH]cnc3n2)cc1`: the growth inhibition was 34.7% (inactive).
As to `O=C(O)/C=C/C(=O)Nc1cccc2ccccc12`, the growth inhibition is 55% (inactive).
On to `Cc1cc(O)c(C(=O)/C=C/c2ccnc3ccccc23)c(=O)o1`, for which the growth inhibition was -4.8% (inactive).
Regarding `ONC1=Nc2ccccc2OCc2cc(Br)c(Br)cc2COc2ccccc2N=C1NO`, the growth inhibition was 90.9% (active).
`NNC(=O)c1ccc(N)cc1O`: the growth inhibition is -3.65% (inactive).
The same measure, in the same setting: to `O=C(N/C(=C\c1ccc2c(c1)OCO2)c1nc2ccccc2s1)c1ccccc1` belongs 96.8% (active); to `CC1=NN(C(=O)c2ccncc2)C(=O)C1N=Nc1ccc(C)c([N+](=O)[O-])c1` (stereo not given), 3.65% (inactive); to `COc1ccc2nc3cc(Cl)ccc3c(Nc3nccs3)c2c1`, 94.5% (active).
As to `S=C(S)NCCN1CCNCC1`, the growth inhibition is -40.6% (inactive).
As for `ClCc1nc2ccccc2c2ccccc12`, the growth inhibition is 61.1% (inactive).
Still for that read-out and setting: next, `ClC1=C(Cl)C(Cl)(C(Cl)(Cl)Cl)C(Cl)=C1Cl`: 99.7% (active); `FC(F)(F)COP1(OCC(F)(F)F)=NP(OCC(F)(F)F)(OCC(F)(F)F)=NP(c2ccccc2)(c2ccccc2)=N1`: -3.05% (inactive).
On the same count and under the same terms, to `CC(C)c1c(P(=O)(c2ccccc2)c2ccccc2)n(C)c2ccccc12` belongs 84.7% (active); to `CN(CCC1CCCCC1)CCC1CCCCC1`, 96.5% (active); to `Cc1nc(Cl)nc(N)c1[N+](=O)[O-]`, 22.9% (inactive).
`Nc1ccc2[nH]c3ccccc3c2c1`: the growth inhibition is 25.2% (inactive).
Regarding `COc1ccc(NC(=O)CSC(N)=O)cc1`, the growth inhibition was 53% (inactive).
